# Screening results deposited in PubChem by The Scripps Research Institute Molecular Screening Center.
# SF1 inhibitor = inhibitors of human nuclear receptor SF-1. CHO-K1 Gal4-SF-1 LBD luciferase reporter. inhibition, % at 10 µM. actives 0.55% (n = 65,000). AID 525;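 active = inhibition above the mean inhibition of all tested compounds plus 3 SD, cut at about 48% in these data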;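 also: 0% = SF-1 transfected cells with DMSO and 100% = mock-transfected cells lacking SF-1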
# Active calls of the source: *. Shown is part of a subset that was picked to be rich in hits.
SMILES,SF1 inhibitor
CCOc1cc2[nH]c(=S)n(CCCC(=O)N3CCC4(CC3)OCCO4)c(=O)c2cc1OCC,-4
COc1cc(CN2CCN(c3cc(C)ccc3C)CC2)ccc1O,67*
O=C(Cc1ccccc1)N1CCN(CC2CC=CCC2)CC1 (stereo not given),12
COC(=O)N(c1ccccc1)P1(=S)OCCO1,-8
Cc1cccc(N2CCc3c2nc2ccccc2c3N)c1,6
CCn1nc(-c2ccccc2)nc2c(=O)n(C)c(=O)nc1-2,95*
C=CCOC(=O)C1=C(C)OC(N)=C(C#N)[C@@]12C(=O)N(CC(N)=O)c1ccccc12,-2
CCn1c(=O)cc(OCC(=O)N2CCN(Cc3ccc4c(c3)OCO4)CC2)c2ccccc21,17
Cc1cccc(N2C(=O)NC(=O)C3(Cc4cc(C)ccc4N(C)C3)C2=O)c1 (stereo not given),4
CCCCn1c(O)c(C=NCCN2CCCCC2)c(=O)[nH]c1=O,1
Cc1ccc2cc3cc(C(=O)N4CCC5(CC4)OCCO5)oc3nc2c1,-13
Cc1ccc(-n2c(O)c(C=NC3CCCC3)c(=O)[nH]c2=O)c(C)c1,-4
CC(C(N)=O)N1CC(c2ccccc2)CC1=O (stereo not given),-12
Oc1cc2c(cc1CN1CCN(c3ccccc3)CC1)CCC2,13
O=C(c1cc(Br)ccc1Cl)N1CCC2(CC1)OCCO2,8
CN1CCN(C(=O)COc2ccc(-c3nc4ccccc4s3)cc2)CC1,71*
C[C@]12CCC(=O)C=C1CCC1C2CC[C@@]2(C)C1CC[C@@]2(O)CC#N (stereo not given in full),-14
CCOP1(=S)Oc2cc3c(cc2C(C(=O)OC)(C(F)(F)F)O1)OCO3 (stereo not given),-1
CCOC(C(=O)OCC(O)CN(CC)CC)(c1ccccc1)c1ccccc1 (stereo not given),-6
COc1cccc(-c2cc(C(F)(F)F)n3nc(C(=O)N4CCC5(CC4)OCCO5)cc3n2)c1,-2
Cc1c2ccncc2c(C)c2c1[nH]c1ccccc12,76*
CN1C(=O)C(C2(C#N)CCCCC2)C(=O)N(C)C1=O,-13
CCCCn1c(O)c(C(C)=Nc2cccc(C(=O)O)c2)c(=O)[nH]c1=O,-10
COC(=O)CC1NC2CCCCC2NC1=O (stereo not given),-14
C[C@@]1(CO)[C@H](O)CC[C@@]2(C)[C@H]1CC[C@H]1C[C@@H]3C[C@@]12CC[C@]3(O)CO,84*
